Screens from PubChem BioAssay.
In the library only some 4.2% were active in any assay of this set; here they are far more common.
D1 ag: human D1 receptor agonism. 360,000 tested, 1% active. activation, % at 2 µM. HEK293 T-REx D1 cells, calcium flux, agonist mode. P21728; in the data active means activation above about 30%; further: 0% is about no effect
Target sequence (P21728 whole entry, looked up): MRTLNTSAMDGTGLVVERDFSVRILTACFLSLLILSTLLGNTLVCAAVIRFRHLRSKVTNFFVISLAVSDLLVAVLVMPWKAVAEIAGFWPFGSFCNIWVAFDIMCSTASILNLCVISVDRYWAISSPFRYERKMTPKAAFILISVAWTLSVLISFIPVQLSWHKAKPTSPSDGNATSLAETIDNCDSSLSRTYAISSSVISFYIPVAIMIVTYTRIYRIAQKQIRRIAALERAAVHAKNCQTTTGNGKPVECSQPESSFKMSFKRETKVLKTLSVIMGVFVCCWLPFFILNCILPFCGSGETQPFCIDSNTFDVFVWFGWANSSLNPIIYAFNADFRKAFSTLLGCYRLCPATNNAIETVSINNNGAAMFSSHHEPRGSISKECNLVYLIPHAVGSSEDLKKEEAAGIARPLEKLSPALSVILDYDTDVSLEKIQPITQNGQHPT
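Tetracycline-induced HEK293 TREx D1 cells, force-coupled to calcium signalling, were dye-loaded with a no-wash calcium kit. Compound was pin-added after a 10 s baseline. Fluorescence was read kinetically at 1 cycle/s for 180 s, with calcium rises flagged as agonism.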
TRPV1 ag: activates the human vanilloid receptor TRPV1. TRPV1-expressing cells, Fluo-8 calcium influx, agonist mode. AID 540275. Q8NER1. 320,000 tested, 0.19% active. activation, % at 8.33 µM; in the data active means activation above about 80%; inconclusive means between about 30% and that limit; further: 0% is about no effect
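TRPV1-expressing cells were cultured overnight at 35.5C and loaded with Fluo-8 calcium dye for 40 to 90 min at room temperature. After a 10 s baseline, compound was added and calcium influx was read kinetically for 3 min (ex 480/em 520 nm).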
D1 antagonist: human D1 dopamine receptor antagonism | P21728 | HEK293 TREx D1 cells, calcium flux, dopamine EC80; stronger effect = lower value | activity change, negative = inhibition, % at 10 µM | 360,000 tested, 3.2% active | AID 504652; in the data active means activity change below about -30%; further: on the % scale 0 is the no-effect control and ±100 the full control effect
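Allosteric or orthosteric antagonism assessed as attenuation of the calcium response to EC80 dopamine, added 180 s after compound, in induced HEK293 Trex D1 cells loaded with no-wash calcium dye.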
TRPV1 PAM: potentiators of human vanilloid receptor 1 (TRPV1); Q8NER1; TRPV1-expressing cells, Fluo-8 calcium influx, capsaicin EC20 potentiation; potentiation, % at 8.33 µM; 320,000 tested, 0.02% active; AID 540277; in the data active means potentiation above about 80%; inconclusive means between about 30% and that limit; further: 0% is about no effect
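TRPV1-expressing cells were cultured overnight at 35.5C and loaded with Fluo-8 calcium dye for 40 to 90 min at room temperature. After a 10 s baseline, compound was added and calcium influx was read kinetically for 3 min (ex 480/em 520 nm).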
D1 potentiator: enhances dopamine response at the human D1 receptor. P21728. HEK293 TREx D1 cells, calcium flux, dopamine EC20 potentiation. potentiation, % at 10 µM. 360,000 tested, 0.036% active. AID 504651; in the data active means potentiation above about 30%; further: 0% is about no effect
Numbers without * were called inactive; ? = inconclusive; nt = not tested or not shown.

SMILES	D1 ag	TRPV1 ag	D1 antagonist	TRPV1 PAM	D1 potentiator
O=C1C=CC(=O)N1c1cccc(-c2ccccc2)c1	5.1	nt	-42.6*	nt	-10.2
COc1ccc(-c2noc(CSCC(=O)Nc3cccc(C(F)(F)F)c3)n2)cc1OC	2.0	nt	2.9	nt	-1.1
O=C(Nc1ccccc1)c1ccc(NC2CCCCC2)c(S(=O)(=O)N2CCOCC2)c1	2.9	86.5*	6.4	14.6	4.0
COc1ccccc1Cn1c(CNS(=O)(=O)c2c(C)cc(C)cc2C)nc2cccnc21	1.6	nt	-20.7	nt	-6.8
COc1cccc2sc3ccc(NCc4ccc5c(c4)OCO5)cc3c(=O)c12	30.7*	3.0	0.2	-4.0	2.6
CCOc1ccccc1N1CCN(Cc2cccc(OC)c2OC)CC1	8.5	-8.8	3.5	6.9	-7.0
COc1ccc2c(CNCCc3cccs3)c(C(=O)O)n(Cc3ccc(F)cc3Cl)c2c1	-0.8	nt	3.7	nt	5.9
COc1ccc(/C=N/NC(=O)CC#N)cc1Oc1nc(Cl)ncc1F	10.0	1.0	-7.9	-0.3	-4.0
CC1=CC(=O)C=C(C)C1=NOc1ccccc1[N+](=O)[O-]	-0.3	13.8	-66.1*	-9.5	-1.6
CC1=C(C(=O)N2CCOCC2)C(c2ccc(Br)cc2)NC(=S)N1c1ccccc1 (stereo not given)	1.0	0.3	-41.7*	-1.9	-4.8
CCOC(=O)c1cccc(NC(=O)c2cc(C)nc3c2c(C)nn3-c2ccc(C)cc2)c1	2.8	nt	1.3	nt	2.5
CC(C)Oc1ccc(C(=O)N2CC(=O)Nc3ccc(F)cc3C2c2ccc(F)cc2)cc1 (stereo not given)	3.0	nt	7.6	nt	-0.3
O=C(CCn1ccc2cc(S(=O)(=O)N3CCCC3)ccc21)NCc1ccccc1Cl	7.0	nt	-14.8	nt	-2.1
COc1ccc(OC)c(/C=C(\C#N)c2nc(-c3ccc(F)cc3)cs2)c1	41.8*	nt	15.2	nt	-4.8
COC(=O)N1C(=O)[C@](c2ccsc2)(C(C)C)N1C(=O)OC	1.8	1.6	-67.2*	16.3	-8.3
O=C(COc1ccc(S(=O)(=O)NC2CCCCC2)cc1)NC1CCCC1	4.4	1.9	-42.9*	-8.1	-2.2
CCN(CC)CCCCN1c2ccccc2Sc2ccccc21	35.0*	0.3	-12.3	3.0	-3.9
O=C(CNC(=O)C1CCCCC1)NNC(=O)c1ccccc1Br	1.6	-5.1	-35.3*	8.1	-8.4
COc1cc(OC)cc(C(=O)Nc2ccc3nc(N4CCC(C)CC4)cc(C)c3c2)c1	3.6	nt	1.4	nt	0.7
CCc1c(C)sc2c1CCN(C(=O)Nc1ccc(F)c(Cl)c1)C2c1ccc(F)cc1 (stereo not given)	7.0	nt	-11.4	nt	-0.6
O=C(CN1CCN(S(=O)(=O)c2ccccc2)CC1)Nc1ccc2c(c1)OCO2	0.0	-0.4	-32.2*	0.3	-7.3
COc1cccc(CSc2nc3cc(OC)c(OC)cc3c3nc(CCn4nc(C)cc4C)nn23)c1	-1.7	nt	6.0	nt	-2.4
Cc1cccc(Oc2nc3c(C)cccn3c(=O)c2/C=C(\C#N)c2nc3ccccc3[nH]2)c1	3.3	nt	-21.7	nt	-4.5
CN1CCN(S(=O)(=O)c2ccc(NC(=O)c3cccs3)cc2)CC1	1.1	0.7	5.0	2.3	-3.4
CCc1nn(CC(=O)NCCCN2CCOCC2)c(=O)c2cc3cc(F)ccc3n12	-0.4	-3.4	-73.7*	-1.6	-12.5
SMILES	D1 ag	TRPV1 ag	D1 antagonist	TRPV1 PAM	D1 potentiator
Cc1ccc(-c2nnc(COC(=O)c3cc(=O)[nH]c4ccccc34)o2)cc1	-1.6	2.8	-85.4*	0.7	-0.9
COc1cccc(CNC(=O)CC(c2ccc(F)cc2)N2Cc3ccccc3C2=O)c1 (stereo not given)	4.6	nt	-7.3	nt	2.2
C=C(C)Cn1c(SCC(=O)Nc2cccc(Cl)c2)nc2sc3c(c2c1=O)CCCC3	4.0	nt	-3.0	nt	-0.5
Cc1ccc(C(=O)NN2C(=O)/C(=C/c3cn(C)c4ccccc34)SC2=S)cc1	65.0*	-4.1	18.0	8.0	-2.4
Cn1nnnc1Sc1ncnc2scc(-c3ccc(C(=O)OC(C)(C)C)cc3)c12	5.4	nt	-5.7	nt	14.1
COc1ccc(CNCc2ccco2)cc1OCc1ccccc1	44.1*	-4.9	-3.5	-18.4	-4.5
CC(=O)c1c(C)[nH]c(C(=O)OCc2nnc(-c3ccccc3)o2)c1C	7.1	-14.9	-31.9*	-14.0	-4.0
Cc1oc(-c2ccccc2F)nc1CS(=O)(=O)CC(=O)N1CCN(c2ccc(Cl)cc2)CC1	4.7	nt	-18.5	nt	-3.0
CCOc1ccc(C2C(C(=O)Nc3ccccc3)=C(C)Nc3nc(-c4ccccc4)nn32)cc1OC (stereo not given)	10.2	nt	-3.3	nt	1.2
OC(CNCCc1ccc(C(F)(F)F)cc1)COc1ccc2ccccc2c1 (stereo not given)	105.8*	7.1	10.5	-9.1	7.3
C=CCNc1sc(C(=O)c2ccc(C)cc2)c(N)c1C#N	0.4	6.8	-18.5	-6.2	-3.1
Cc1nc(SC(C)C(=O)Nc2ccccc2Cl)cc(-c2ccccc2)n1 (stereo not given)	0.8	nt	8.2	nt	1.9
O=C(Nc1ccc(F)cc1)c1cccc(N2C(=O)C3C4C=CC(C5CC45)C3C2=O)c1 (stereo not given)	12.7	24.7	-38.3*	-10.4	-2.1
CC(C)c1nnc(NC(=O)c2nc(S(=O)(=O)Cc3ccccc3F)ncc2Cl)s1	1.9	0.1	-0.1	?	-1.1
CN(C)S(=O)(=O)c1ccc(Cl)c(NC(=O)CN2CCc3ccccc3C2)c1	0.7	13.8	-19.4	7.1	1.9
CCc1ccc(-c2nc(CN3CCC(C(=O)N4CCN(c5ccccc5)CC4)CC3)c(C)o2)cc1	43.2*	3.8	-35.0*	9.6	-6.0
CC(=O)C1=C(C)Nc2ncnn2C1c1cccc(OCc2ccccc2)c1 (stereo not given)	-2.5	0.1	-31.3*	-20.3	-9.8
Cc1onc(-c2ccccc2)c1C(=O)N1CCCC1	2.8	0.0	-37.1*	5.3	-9.6
CC(CC(=O)NC1CCCC1)c1ccccc1 (stereo not given)	1.3	2.0	7.4	6.4	-7.6
CC(C)Cc1nnc(NC(=O)Cc2cccs2)s1	1.0	-0.1	-49.8*	?	-3.0
CC(NC(=O)CCNC(=O)c1ccco1)c1ccccc1 (stereo not given)	0.0	-4.0	-42.3*	-1.6	-5.8
NS(=O)(=O)c1ccc(NCc2c(F)cccc2Cl)cc1	8.1	0.1	-34.8*	-5.4	-2.6
Cc1ccc(C(=O)NC(=S)N2CCN(c3cc(C)ccc3C)CC2)cc1	4.4	?	-9.4	-9.1	-8.1
CCOC(=O)c1ccc(NC2SC(=O)N(Cc3cccc(C(=O)O)c3)C2=O)cc1 (stereo not given)	0.1	nt	3.1	nt	-1.5
CC(=O)c1ccc(S(=O)(=O)N2CCC(NC(=O)Nc3cccc(F)c3)CC2)cc1	-0.1	8.6	-34.3*	-1.7	-0.3
